Records with an inconclusive call do not appear. Activity calls are given as the source filed them. Unless noted, calls come from the whole dose curve; as a rule, active = well fitted curve in the direction sought with a large enough effect; inconclusive = small, poorly fitted or top-dose-only effect, or another doubt; inactive = no such curve, though single readings can be large; an effect the other way counts as inactive or inconclusive.
What was measured:
[1] = biological target: Lysosomal acid glucosylceramidase (Homo sapiens) (UniProt P04062); assay: Glucocerebrosidase-p2 (AID 348; in the data active = potency below about 10 µM; note: potency is the fitted concentration of half-maximal effect); conditions: purified GBA, blue fluorogenic substrate, 40 min
Lysosomal acid glucosylceramidase (Homo sapiens), sequence (P04062 whole entry, looked up): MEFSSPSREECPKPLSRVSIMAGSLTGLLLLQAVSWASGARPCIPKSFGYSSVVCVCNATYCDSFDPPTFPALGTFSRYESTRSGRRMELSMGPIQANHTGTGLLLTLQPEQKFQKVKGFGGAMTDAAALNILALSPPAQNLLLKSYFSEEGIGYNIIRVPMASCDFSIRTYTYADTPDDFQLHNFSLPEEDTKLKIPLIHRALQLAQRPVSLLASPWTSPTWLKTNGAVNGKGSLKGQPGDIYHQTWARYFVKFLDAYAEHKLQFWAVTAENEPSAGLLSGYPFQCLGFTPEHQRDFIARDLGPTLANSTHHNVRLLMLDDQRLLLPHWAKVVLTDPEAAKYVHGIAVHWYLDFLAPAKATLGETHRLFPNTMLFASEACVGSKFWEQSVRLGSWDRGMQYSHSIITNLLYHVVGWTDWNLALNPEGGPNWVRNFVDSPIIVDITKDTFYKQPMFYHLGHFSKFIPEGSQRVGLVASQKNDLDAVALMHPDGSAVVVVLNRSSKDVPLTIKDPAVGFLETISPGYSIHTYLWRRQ
Summary of the method: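 Normal human glucocerebrosidase (0.2 nM) with blue fluorogenic substrate (80 uM final) in citrate/phosphate pH 5.9 with 10mM sodium taurocholate, 0.01% tween-20; 40 min RT, NaOH/glycine stop; fluorescence Ex 365/Em 440; AC50 from a titration from 0.6 nM upwards.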

[2] = AP1 Signaling Pathway (AID 357; active = well fitted curve in either direction with a large enough effect, not every such curve was filed as active;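 note: ME-180 reporter cells stimulated with EGF at its EC50 level; % is set by controls: 0 for no effect and ±100 for the full control effect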); conditions: ME-180 AP-1-bla reporter, EGF-induced, beta-lactamase ratio, 5 h; at 7.69 µM (top of the series) unless noted
Summary of the method: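 AP-1-bla ME-180 cells, Opti-MEM + 0.5% dialyzed FBS, plated overnight 37 °C. Cpd titration + EC50 EGF, 5 h 37 °C. CCF4 2.5 h RT; ex 405, em 460/530 ratio → %activity, AC50.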

[3] = biological target: Cytochrome P450 1A2 (Homo sapiens) (UniProt P05177); assay: p450-cyp1a2 (AID 410; calls by dose curve; note: potency is the fitted concentration of half-maximal effect)
Cytochrome P450 1A2 (Homo sapiens), sequence (P05177 whole entry, looked up): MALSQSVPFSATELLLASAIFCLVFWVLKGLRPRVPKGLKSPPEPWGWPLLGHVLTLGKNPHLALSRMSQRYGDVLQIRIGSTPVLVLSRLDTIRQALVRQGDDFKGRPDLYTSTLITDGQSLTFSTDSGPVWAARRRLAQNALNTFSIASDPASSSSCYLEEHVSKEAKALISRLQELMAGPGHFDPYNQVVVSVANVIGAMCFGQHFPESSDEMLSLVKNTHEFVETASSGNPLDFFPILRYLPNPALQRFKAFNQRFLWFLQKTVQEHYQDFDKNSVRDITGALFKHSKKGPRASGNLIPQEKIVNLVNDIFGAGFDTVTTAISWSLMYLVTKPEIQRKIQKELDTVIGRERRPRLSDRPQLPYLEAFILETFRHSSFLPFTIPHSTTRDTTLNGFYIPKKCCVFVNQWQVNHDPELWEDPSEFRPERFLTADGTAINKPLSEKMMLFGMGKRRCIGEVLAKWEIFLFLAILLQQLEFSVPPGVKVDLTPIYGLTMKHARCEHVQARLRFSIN
Summary of the method: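 O-Demethylation of luciferin 6' methyl ether by human CYP1A2 is monitored as luciferase luminescence. Substrate sits at Km (100uM); enzyme is 20nM. Values are scaled to 57 uM furafylline as maximal inhibition.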

[4] = NFAT Signaling Pathway (AID 444; active = well fitted curve in either direction with a large enough effect, not every such curve was filed as active;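 note: carbachol stimulus at about its EC50 of 1 µM final; % is set by controls: 0 for no effect and ±100 for the full control effect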); conditions: Jurkat NFAT-bla M1, carbachol, beta-lactamase ratio, 5 h; at 7.69 µM (top of the series) unless noted
Summary of the method: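 Read-out: CCF4 FRET ratio (460 nm/530 nm) after 1 h RT dye loading, used for %activity and AC50 from titration series. Cells: Jurkat NFAT-β-lactamase/M1 line, treated with compound plus 1 uM carbachol for 5 h, 37 °C.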

[5] = Stat Signaling Pathway (AID 446; active = well fitted curve in either direction with a large enough effect, not every such curve was filed as active;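 note: ME-180 cervical cancer cells given 40 pM IL-6 alongside compound; SIE-controlled beta-lactamase reporter measured as 460/530 nm FRET emission ratio; % is set by controls: 0 for no effect and ±100 for the full control effect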); conditions: ME-180 SIE beta-lactamase reporter, IL-6 stimulated, 5 h; at 7.69 µM (top of the series) unless noted
Summary of the method: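 FRET read-out (405 nm excitation, 460/530 nm emission) of a beta-lactamase reporter under a STAT-inducible element in ME-180 cervical carcinoma cells. Cells with compound receive 40 pM IL-6 for 5 h. Values are normalised to AC90 stimulation and AC90 JAK-inhibitor controls.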

[6] = biological target: Glucocorticoid receptor (Homo sapiens) (UniProt P04150); assay: GR-GFP Redistribution (AID 450;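 active = compounds whose dose series gives a full or clear partial fitted curve of increased nuclear translocation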; note: potency is the fitted concentration of half-maximal effect); conditions: U2OS GR-GFP nuclear translocation, laser cytometry, 2 h
Glucocorticoid receptor (Homo sapiens), sequence (P04150 whole entry, looked up, the tested form may be a part): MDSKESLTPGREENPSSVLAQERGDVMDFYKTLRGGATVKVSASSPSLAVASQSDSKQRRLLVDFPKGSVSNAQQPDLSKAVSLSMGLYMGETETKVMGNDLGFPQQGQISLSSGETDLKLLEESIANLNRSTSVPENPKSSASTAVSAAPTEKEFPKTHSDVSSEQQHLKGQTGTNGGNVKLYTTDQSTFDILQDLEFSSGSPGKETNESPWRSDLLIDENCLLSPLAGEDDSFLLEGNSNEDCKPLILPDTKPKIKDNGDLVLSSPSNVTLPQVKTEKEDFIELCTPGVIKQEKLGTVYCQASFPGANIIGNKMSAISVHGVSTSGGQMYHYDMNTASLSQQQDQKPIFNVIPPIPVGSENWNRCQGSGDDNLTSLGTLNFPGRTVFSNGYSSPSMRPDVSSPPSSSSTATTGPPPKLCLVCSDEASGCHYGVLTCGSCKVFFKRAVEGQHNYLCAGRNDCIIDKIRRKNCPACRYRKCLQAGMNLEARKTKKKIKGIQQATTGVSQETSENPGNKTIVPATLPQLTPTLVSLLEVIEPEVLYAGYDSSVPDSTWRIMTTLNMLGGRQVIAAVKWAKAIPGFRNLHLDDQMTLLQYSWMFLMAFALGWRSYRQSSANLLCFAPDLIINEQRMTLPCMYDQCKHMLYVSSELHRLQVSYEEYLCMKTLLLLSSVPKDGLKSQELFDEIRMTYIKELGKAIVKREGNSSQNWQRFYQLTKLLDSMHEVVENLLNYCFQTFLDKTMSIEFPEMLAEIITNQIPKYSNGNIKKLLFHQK

[7] = biological target: Glucocorticoid receptor (Homo sapiens) (UniProt P04150); assay: GR-EFC Redistribution (AID 451; calls by dose curve; note: potency is the fitted concentration of half-maximal effect); conditions: CHO-K1 GR-EFC translocation, beta-gal luminescence, 2 h
Summary of the method: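 Translocation of GR-ED fusion to nuclear EA restores b-gal, read by luminescence after 1 h room-temperature detection. Engineered CHO-K1 biosensor cells, 1,000/well, exposed 2 h at 37 C to titrations up to 46 uM final.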

[8] = biological target: Mitogen-activated protein kinase 10 (Mus musculus) (UniProt Q61831); assay: JNK3 AlphaScreen Assay (AID 530; active = well fitted curve in either direction with a large enough effect, not every such curve was filed as active;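 note: kinase came from lysate of stimulated human HepG2 cells; signal reports phosphorylation of biotinylated GST-cJun 1-79 at Ser73 with 10 µM ATP; % is set by controls: 0 for no effect and ±100 for the full control effect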)
Summary of the method: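 qHTS titrations with 15 min compound pre-incubation before adding ATP (10 uM final). Read-out: AlphaScreen of Ser73-phosphorylated biotin-GST-cJun using HepG2 lysate JNK3 activated by IL-1β and TNFα.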

[9] = biological target: 3',5'-cyclic-AMP phosphodiesterase 4B (Homo sapiens) (UniProt Q07343); assay: qHTS Assay for Inhibitors of PDE-IV (AID 607; active = well fitted activation curve with a large enough effect in the main read-out, with a control signal flat, not every such curve was filed as active; note: % of control where 0% means no effect)
3',5'-cyclic-AMP phosphodiesterase 4B (Homo sapiens), sequence (Q07343 whole entry, looked up): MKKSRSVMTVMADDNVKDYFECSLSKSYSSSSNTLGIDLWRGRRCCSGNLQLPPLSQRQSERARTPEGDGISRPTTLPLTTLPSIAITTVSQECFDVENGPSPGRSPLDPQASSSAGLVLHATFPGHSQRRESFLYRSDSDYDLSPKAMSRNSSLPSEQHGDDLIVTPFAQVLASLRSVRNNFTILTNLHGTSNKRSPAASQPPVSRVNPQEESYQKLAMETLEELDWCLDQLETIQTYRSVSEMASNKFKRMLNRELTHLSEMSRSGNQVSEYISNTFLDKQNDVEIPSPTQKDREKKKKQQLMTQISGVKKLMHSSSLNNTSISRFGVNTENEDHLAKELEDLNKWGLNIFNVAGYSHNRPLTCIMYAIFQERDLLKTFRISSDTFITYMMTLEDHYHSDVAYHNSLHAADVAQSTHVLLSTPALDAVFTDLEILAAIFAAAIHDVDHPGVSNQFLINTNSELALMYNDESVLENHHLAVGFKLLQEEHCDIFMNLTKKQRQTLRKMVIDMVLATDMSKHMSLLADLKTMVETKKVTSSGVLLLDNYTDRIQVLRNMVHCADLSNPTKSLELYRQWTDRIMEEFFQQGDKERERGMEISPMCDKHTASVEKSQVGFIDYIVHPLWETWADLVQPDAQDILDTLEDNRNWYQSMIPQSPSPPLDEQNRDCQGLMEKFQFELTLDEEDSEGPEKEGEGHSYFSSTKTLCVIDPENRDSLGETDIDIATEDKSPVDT
Summary of the method: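 Cell-based read-out of cAMP via a modified cyclic nucleotide-gated channel and membrane potential dye (535/590 nm) in HEK293 cells expressing PDE4 endogenously. Compounds tested up to 22.9 uM final; 100 uM RO 20-1724 reference.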

[10] = qHTS Assay for Identification of Small Molecule Agonists for Hypoxia Response Element Signaling Pathway (AID 914; active = well fitted activation curve with a large enough effect in the signal ratio, with a control signal flat, not every such curve was filed as active; the % refers to the signal ratio; note: % of control where 0% means no effect); conditions: ME-180 (cervical carcinoma) HRE-bla reporter, beta-lactamase ratio, CoCl2, 17 h; activation: hits give high values
Summary of the method: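 Positive modulation of EC50 CoCl2-induced hypoxia response element signaling is measured in ME-180 cells with a beta-lactamase reporter. Compounds are titrated, incubation runs 17 hours, and %Activity derives from the blue/green ratio.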

[11] = biological target: ATP-dependent 6-phosphofructokinase (Trypanosoma brucei brucei) (UniProt O15648); assay: qHTS Assay to Find Inhibitors of T. brucei phosphofructokinase: hit validation (AID 492961)
ATP-dependent 6-phosphofructokinase (Trypanosoma brucei brucei), sequence (O15648 whole entry, looked up): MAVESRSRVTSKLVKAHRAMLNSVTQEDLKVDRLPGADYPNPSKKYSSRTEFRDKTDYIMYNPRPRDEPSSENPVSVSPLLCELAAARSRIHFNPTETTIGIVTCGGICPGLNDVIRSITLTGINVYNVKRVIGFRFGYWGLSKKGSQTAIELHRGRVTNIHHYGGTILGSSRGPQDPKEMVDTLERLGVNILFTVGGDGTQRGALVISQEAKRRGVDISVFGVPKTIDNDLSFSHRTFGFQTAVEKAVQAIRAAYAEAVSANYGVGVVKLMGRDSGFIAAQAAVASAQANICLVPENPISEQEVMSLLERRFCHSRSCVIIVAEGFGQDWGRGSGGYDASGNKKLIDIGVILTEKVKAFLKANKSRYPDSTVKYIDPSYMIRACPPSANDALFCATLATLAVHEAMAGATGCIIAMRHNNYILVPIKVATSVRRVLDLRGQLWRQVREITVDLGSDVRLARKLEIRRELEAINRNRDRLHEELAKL
Summary of the method: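 In this biochemical qHTS validation, titrated compounds were tested against 1.25 nM PFK with 0.1 mM ATP and 0.5 mM F6P. Percent activity came from controls lacking or containing enzyme.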

[12] = biological target: Ubiquitin carboxyl-terminal hydrolase 1 (Homo sapiens) (UniProt O94782); assay: Inhibitors of USP1/UAF1: Pilot qHTS (AID 504865);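 note: rhodamine fluorescence freed from ubiquitin-rhodamine substrate followed over time; top concentration of the series differs between compounds; % is set by controls: 0 for no effect and ±100 for the full control effect; nearly all actives have a fitted effect of over 35% in size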
Ubiquitin carboxyl-terminal hydrolase 1 (Homo sapiens), sequence (O94782 whole entry, looked up): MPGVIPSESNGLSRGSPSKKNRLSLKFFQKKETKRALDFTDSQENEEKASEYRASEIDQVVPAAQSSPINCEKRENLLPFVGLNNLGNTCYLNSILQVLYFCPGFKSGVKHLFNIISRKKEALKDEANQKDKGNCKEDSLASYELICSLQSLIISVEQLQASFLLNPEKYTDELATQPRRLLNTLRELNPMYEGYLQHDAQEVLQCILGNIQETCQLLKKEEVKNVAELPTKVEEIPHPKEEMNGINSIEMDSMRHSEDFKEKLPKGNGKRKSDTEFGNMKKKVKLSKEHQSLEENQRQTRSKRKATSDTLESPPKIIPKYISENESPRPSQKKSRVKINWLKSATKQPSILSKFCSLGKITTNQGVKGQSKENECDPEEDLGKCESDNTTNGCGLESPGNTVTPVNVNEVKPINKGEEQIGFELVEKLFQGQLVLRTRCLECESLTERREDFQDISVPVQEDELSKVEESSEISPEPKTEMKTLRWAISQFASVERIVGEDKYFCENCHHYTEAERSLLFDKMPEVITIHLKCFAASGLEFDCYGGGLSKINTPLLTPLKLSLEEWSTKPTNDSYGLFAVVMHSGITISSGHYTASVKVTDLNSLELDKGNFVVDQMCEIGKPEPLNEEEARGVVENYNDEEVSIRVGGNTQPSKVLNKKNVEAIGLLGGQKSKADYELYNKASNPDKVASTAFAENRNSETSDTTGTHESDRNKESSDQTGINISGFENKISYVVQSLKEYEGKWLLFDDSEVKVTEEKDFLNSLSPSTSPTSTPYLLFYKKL
Summary of the method: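 Deubiquitinase activity followed as kinetic rhodamine fluorescence release from 150 nM Ub-Rho. 1 nM USP1/UAF1 with compound, after 15 min room-temperature preincubation, in HEPES pH 7.8 buffer containing TCEP, EDTA, BSA and Tween-20.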

[13] = biological target: Luciferin 4-monooxygenase (Photinus pyralis) (UniProt P08659); assay: Biochemical firefly luciferase enzyme assay for NPC (AID 624030);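 note: purified P. pyralis luciferase at 10 nM with luciferin and ATP substrate; 0% = DMSO and -100% = full luciferase inhibition by PTC124 control; nearly all actives have a fitted effect of over 70% in size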
Luciferin 4-monooxygenase (Photinus pyralis), sequence (P08659 whole entry, looked up): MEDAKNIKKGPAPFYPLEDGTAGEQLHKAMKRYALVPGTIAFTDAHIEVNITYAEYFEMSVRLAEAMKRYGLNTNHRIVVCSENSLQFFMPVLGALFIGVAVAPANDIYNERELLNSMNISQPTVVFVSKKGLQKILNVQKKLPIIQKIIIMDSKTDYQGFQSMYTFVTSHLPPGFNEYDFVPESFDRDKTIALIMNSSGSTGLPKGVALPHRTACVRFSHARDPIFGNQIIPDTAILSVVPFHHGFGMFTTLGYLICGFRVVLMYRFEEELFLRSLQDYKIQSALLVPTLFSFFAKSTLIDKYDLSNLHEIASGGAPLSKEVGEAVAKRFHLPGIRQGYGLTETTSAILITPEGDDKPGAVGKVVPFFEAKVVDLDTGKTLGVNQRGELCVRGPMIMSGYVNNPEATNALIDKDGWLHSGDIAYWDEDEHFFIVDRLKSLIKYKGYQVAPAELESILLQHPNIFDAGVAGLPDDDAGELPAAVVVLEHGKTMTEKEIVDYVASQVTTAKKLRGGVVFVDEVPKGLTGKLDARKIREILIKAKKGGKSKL
Summary of the method: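 Direct inhibition of firefly luciferase enzyme (10 nM final, 50 mM Tris Acetate) assessed by luminescence within 5 minutes. Percent activity scaled between DMSO and PTC124 positive control, with concentration-effect curves classified by fit quality and response.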

[14] = S16 Schwann cell PMP22 intronic element firefly luciferase assay (AID 624032);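 note: plate controls were DMSO for no effect and PTC124 positive control mean for full effect; nearly all actives have a fitted effect of over 30% in size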
Summary of the method: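 Luciferase reporter of PMP22 intronic-element expression in stably transfected S16 rat Schwann cells, read by ONE-Glo luminescence after 24 h compound exposure at 37 C. Activity scaled between DMSO (0%) and positive-control PTC124; concentration-effect curves quality-classified.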

[15] = S16 Schwann cell PMP22 intronic element beta-lactamase assay (AID 624044; calls by dose curve;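 note: 0% = DMSO and -100% = potassium clavulanate positive control; nearly all actives have a fitted effect of over 15% in size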)
Summary of the method: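 Beta-lactamase reporter under a PMP22 intronic regulatory element in stable S16 rat Schwann cells; 24 h compound exposure. 460 nm blue signal normalized between DMSO (0%) and potassium clavulanate, with 535 nm FRET tracking viability; curves classed by r2 and response.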

[16] = qHTS profiling for inhibitors of Plasmodium falciparum proliferation (AID 504749);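 note: 0% = DMSO vehicle and full inhibition = artemisinin control; nearly all actives have a fitted effect of over 60% in size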; conditions: P. falciparum in erythrocytes, SYBR Green DNA, 72 h, at 28.7 µM (top of the series)
Summary of the method: (§1)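 SYBR Green fluorescence of parasite DNA, read after lysis and overnight dark incubation, measured growth over 72 h in erythrocyte culture at 0.3% parasitemia and 2.5% hematocrit. Data normalised to DMSO and 0.29 uM artemisinin, with plate-drift correction.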

3D7 = assay: as above; conditions: P. falciparum in erythrocytes, SYBR Green DNA, 72 h; series mostly up to 28.7 µM
Summary of the method: as §1

7G8 = assay: as above; conditions: P. falciparum in erythrocytes, SYBR Green DNA, 72 h; series mostly up to 28.7 µM
Summary of the method: as §1

AA1029 = assay: as above; conditions: P. falciparum in erythrocytes, SYBR Green DNA, 72 h; series mostly up to 28.7 µM
Summary of the method: as §1

AS120 = assay: as above; conditions: P. falciparum in erythrocytes, SYBR Green DNA, 72 h; series mostly up to 28.7 µM
Summary of the method: as §1

ATS189 = assay: as above; conditions: P. falciparum in erythrocytes, SYBR Green DNA, 72 h; series mostly up to 28.7 µM
Summary of the method: as §1

C2A = assay: as above; conditions: P. falciparum in erythrocytes, SYBR Green DNA, 72 h; series mostly up to 28.7 µM
Summary of the method: as §1

CP185 = assay: as above; conditions: P. falciparum in erythrocytes, SYBR Green DNA, 72 h; series mostly up to 28.7 µM
Summary of the method: as §1

CP191 = assay: as above; conditions: P. falciparum in erythrocytes, SYBR Green DNA, 72 h; series mostly up to 28.7 µM
Summary of the method: as §1

CP192 = assay: as above; conditions: P. falciparum in erythrocytes, SYBR Green DNA, 72 h; series mostly up to 28.7 µM
Summary of the method: as §1

CP194 = assay: as above; conditions: P. falciparum in erythrocytes, SYBR Green DNA, 72 h; series mostly up to 28.7 µM
Summary of the method: as §1

CP201 = assay: as above; conditions: P. falciparum in erythrocytes, SYBR Green DNA, 72 h; series mostly up to 28.7 µM
Summary of the method: as §1

CP203 = assay: as above; conditions: P. falciparum in erythrocytes, SYBR Green DNA, 72 h; series mostly up to 28.7 µM
Summary of the method: as §1

CP211 = assay: as above; conditions: P. falciparum in erythrocytes, SYBR Green DNA, 72 h; series mostly up to 28.7 µM
Summary of the method: as §1

CP215 = assay: as above; conditions: P. falciparum in erythrocytes, SYBR Green DNA, 72 h; series mostly up to 28.7 µM
Summary of the method: as §1

CP217 = assay: as above; conditions: P. falciparum in erythrocytes, SYBR Green DNA, 72 h; series mostly up to 28.7 µM
Summary of the method: as §1

CP237 = assay: as above; conditions: P. falciparum in erythrocytes, SYBR Green DNA, 72 h; series mostly up to 28.7 µM
Summary of the method: as §1

CP238 = assay: as above; conditions: P. falciparum in erythrocytes, SYBR Green DNA, 72 h; series mostly up to 28.7 µM
Summary of the method: as §1

CP247 = assay: as above; conditions: P. falciparum in erythrocytes, SYBR Green DNA, 72 h; series mostly up to 28.7 µM
Summary of the method: as §1

CP250 = assay: as above; conditions: P. falciparum in erythrocytes, SYBR Green DNA, 72 h; series mostly up to 28.7 µM
Summary of the method: as §1

CP252 = assay: as above; conditions: P. falciparum in erythrocytes, SYBR Green DNA, 72 h; series mostly up to 28.7 µM
Summary of the method: as §1

NS(=O)(=O)c1cc2c(cc1Cl)N[C@H](Cc1ccccc1)NS2(=O)=O
inactive: Potency [1] > 11.4 µM | activity change, negative = inhibition [2] -4.23% | activity change, negative = inhibition [4] 23.7% | activity, negative = inhibition [5] 1.94% | Potency [6] > 46 µM | Potency [7] > 9.22 µM | Potency [8] | Potency [9] | activation [10] 4.65% | outcome [11] | Potency [12] | outcome [13] | Potency [14] | outcome [15] | activity, negative = inhibition ([16]; parasite line A) 6.22% | activity, negative = inhibition ([16]; parasite line B) -2.36% | Potency (3D7) | Potency (7G8) | Potency (AA1029) | Potency (AS120) | Potency (ATS189) | Potency (C2A) | Potency (CP185) | Potency (CP191) | Potency (CP192) | Potency (CP194) | Potency (CP201) | Potency (CP203) | Potency (CP211) | Potency (CP215) | Potency (CP217) | Potency (CP237) | Potency (CP238) | Potency (CP247) | Potency (CP250) | Potency (CP252)
active: Potency [3] 3.16 µM

Source: PubChem BioAssay (NCATS)
